Screen size: about 420,000 compounds; about 64,000 (15%) were called active. About 27% were inconclusive and are not listed. Only a sample is shown. A call without a number means that no potency is given here. Unmarked numbers belong to inactive results. Calls follow the shape of the dose curve; as a rule, active = well fitted inhibition curve with a large enough effect; inconclusive = small, poorly fitted or top-dose-only effect; inactive = flat fitted curve, though single readings scatter.
Potency is read from the fitted curve at half-maximal effect.

The assay can be described thus: qHTS for Inhibitors of human tyrosyl-DNA phosphodiesterase 1 (TDP1): qHTS in cells in absence of CPT. Also: nearly all actives have a fitted effect of over 55% in size. As to conditions: DT40 Tdp1-/- hTDP1 cells, no CPT, ATP luminescence, 48 h; activity change, negative = growth inhibition: at 46.2 µM (top of the series). From the text:
Human tyrosyl-DNA phosphodiesterase 1 (TDP1) is a novel repair gene, and we propose to use it as a new target for anticancer drug development. TDP1 is not an essential protein, but under treatment with topoisomerase I poison (camptothecin: CPT), TDP1 works as a critical factor for cell survival. To directly identify novel TDP1 inhibitors active in a cellular environment, we have knocked-out the Tdp1 gene in chicken DT40 cells (Tdp1-/-) and generated a complemented counterpart cells that contains a stable transfection of the human TDP1 gene (Tdp1-/-;hTDP1 cells). For the primary screen, Tdp1-/-;hTDP1 cells will be exposed to small molecules in the presence or absence of CPT, and their growth kinetics will be evaluated after 48 hours by measuring ATP activity. […] The hit compounds will then be evaluated in the presence or absence of CPT using Tdp1-/- cells. […] In tertiary assays, biochemical gel-based assays will be used to assess whether the hit compounds specifically target TDP1.
To this end, we have screened this cell line against the MLSMR in two primary screens. In one screen we add CPT and in the other we screen in the absence of CPT; this AID represents the screen where CPT was absent.
NIH Chemical Genomics Center [NCGC]
NIH Molecular Libraries Probe Centers Network [MLPCN]
Assay Submitter (PI): Yves Pommier, NCI
DT40-hTDP1 cells without 20 nM Camptothecin (add 20 microL of DMSO in 1 L of cell culture medium) were dispensed at 400 cells/5microL/well in tissue culture treated 1536-well white wall/solid bottom assay plates (Greiner Bio-One North America, NC, U.S.A.) using a Multidrop Combi 8 channel dispenser (Thermo Fisher, Waltham, MA, USA). 23 nL compounds and controls were transferred using the pin tool (Kalypsys, San Diego, CA, USA) to the assay plates. The assay plates were then incubated at 37 masculineC for a minimum 48 hr. Three microL of Cell Titer Glo solution was added to the plates and incubated at RT in dark for 30 min. Luminescence was read using ViewLux (Perkin Elmer) with 1 sec exposure slow speed, high gain and 2x binning.
For orientation: qHTS replaces the single test concentration by a dilution series.
As for `CCOc1cc(C=NNC(=O)CCCC(=O)NN=Cc2ccc(O)c(OCC)c2)ccc1O`, the Potency result is “inactive”. On the same count and under the same terms, the same measure for `CCOC(=O)c1cnc2c(C)cc(C)cc2c1Nc1ccc(N2CCOCC2)cc1`: 5.8 µM (active); for `Cc1cc(SCc2c(F)cccc2Cl)nc(=O)[nH]1`: “inactive”; for `CC(=O)N1CCN(CC(=O)Nc2ccc(C)c(F)c2)CC1`: “inactive”. Consider `O=C(O)CSc1nnc(-c2ccc3c(c2)OCO3)n1-c1ccccc1`, for which the Potency result is “inactive”. `CC(=O)NC(CC(=O)Nc1ccc(S(=O)(=O)N2CCOCC2)cc1)c1ccccc1` (configuration not stated): the Potency result was “inactive”. The same measure, in the same setting: then `COCCCNC(=O)/C(C#N)=C/c1c(N2CCCCCC2)nc2ccccn2c1=O`, with “inactive”; and `COCCNC(=O)c1ccc2c(c1)ncn2-c1ccc(C)c(Cl)c1`, with 14.6 µM (active); and `O=C(NCCCNC(=O)NC1CCCCC1)NC1CCCCC1`, with “inactive”. Consider `Cc1cccc(NC(=O)COC(=O)CCc2ccccc2)c1C`, for which the Potency result was “inactive”. For `Cc1csc(SCC(=O)Nc2sccc2C#N)n1`, the Potency result was “inactive”.

For `Cc1ccc(Oc2nc3ccccc3n3c(C)nnc23)cc1`, the Potency entry is “inactive”. With `Cc1ccc(CNC(=O)c2c(-c3ccccc3)noc2C)cc1`, the Potency entry is “inactive”. `CCC1=Nc2cc(C(=O)NCCCOC(C)C)ccc2Sc2ccc(C)cc21`: the Potency was 0.517 µM (active). As to `Cc1c(-c2cccc(NC(=O)C(C)(C)C)c2)nc2ncccn12`, the Potency entry is “inactive”.

Take `CC1CCN(S(=O)(=O)c2nnc(NC(=O)COc3ccccc3F)s2)CC1`: the Potency result is “inactive”. `COc1ccc(-c2nc(SCC(=O)N3CCOCC3)n[nH]2)cc1`: the Potency entry was “inactive”. Consider `CCOC(=O)[C@]12CCCC=C1N(CCC1=CCCCC1)C(=O)[C@H](CC(=O)N1CCOCC1)C2`, for which the Potency is 16.4 µM (active). Consider `CCOC(=O)c1c(C)[nH]c2c1-c1ccccc1C(=O)C2=O`, for which the Potency was 0.651 µM (active). Same read-out and setting: the same measure for `O=C(Nc1ccccc1)C1CCN(C(=O)c2ccc(Br)cc2)CC1`: “inactive”; for `Cc1ccc(C(=O)O/N=C(\N)c2ccccn2)cc1Cl`: “inactive”. For `COc1ccc(/C(C)=N/NC(=O)c2ccc3nc[nH]c3c2)cc1`, the Potency result was “inactive”. With `CCN(CC(=O)NCc1ccco1)S(=O)(=O)c1ccc(F)cc1`, the Potency entry is “inactive”. Consider `O=C(Nc1ccc2c(c1)CCC2)c1cccc(S(=O)(=O)Nc2ccccc2Cl)c1`, for which the Potency entry is “inactive”. As to `Cc1ccc(-n2c(CNc3ccc(F)cc3)nnc2SCC(=O)N2CCOCC2)cc1`, the Potency entry was “inactive”. `Cc1c(Cl)cccc1NC(=S)NCC(O)c1ccccc1` (configuration not stated): the Potency entry was “inactive”.

Turning to `CCC(C)N(C(=O)COC(=O)C1C(C(=O)OC)=C(C)NC(C)=C1C(=O)OC)C1CCS(=O)(=O)C1` (configuration not stated), the Potency result is “inactive”. For `O=C(NCc1cccc(Cl)c1)C1CCN(c2nnc(N3CCCC3=O)s2)CC1`, the Potency result is “inactive”.

As to `CNC(=S)N1N=C(c2ccccc2)CC1c1ccc(Br)cc1` (configuration not stated), the Potency result is “inactive”.

For the compound `Cc1cccc(N2CCN(S(=O)(=O)c3ccc4[nH]c5c(c4c3)CCCCC5)CC2)c1C`, the Potency is 4.61 µM (active). Consider `O=C(NCc1ccccc1)c1onc(CSc2ccncc2)c1C(=O)NCc1ccccc1`, for which the Potency result is “inactive”. On the same count and under the same terms, then `COc1cc(OC)c(S(=O)(=O)Nc2ccccc2C(=O)O)cc1S(=O)(=O)Nc1ccccc1C(=O)O`, with “inactive”; and `OC[C@H]1O[C@@H](c2nc(-c3nc(-c4ccc(F)cc4)no3)cs2)[C@H](O)[C@@H](O)[C@H]1O`, with “inactive”. `COc1ccc(F)cc1S(=O)(=O)N1CCCCC1`: the Potency entry is “inactive”. Turning to `O=C(CSc1ncn[nH]1)N/N=C/c1ccc(F)cc1`, the Potency result was “inactive”. Take `NC(=O)N/N=C\c1cccs1`: the Potency result is “inactive”. The same measure, in the same setting: the same measure for `Cc1nn2cc(-c3ccc(Cl)cc3)cnc2c1Br`: “inactive”; for `Cc1ccc(S(=O)(=O)NNC(=O)Nc2cccc3ccccc23)cc1`: “inactive”. For `c1ccc(-n2nnnc2NC2CCCCCC2)cc1`, the Potency entry was “inactive”. As for `O=C(NCc1cccnc1)c1nc(-c2cccs2)no1`, the Potency result is “inactive”. With `O=C(NCc1cn2ccsc2n1)Nc1ccc(Cl)cc1`, the Potency entry was “inactive”. As to `CC1(C)CC(=O)C2=C(C1)Nc1cc(C(=O)c3ccccc3)ccc1NC2c1ccccn1` (configuration not stated), the Potency result was “inactive”. Take `CCc1nc(N2CCN(C(C)=O)CC2)c2c3c(sc2n1)CCCC3`: the Potency entry is “inactive”. In the case of `O=C(O)c1ccc2c(c1)N(Cc1ccc(F)cc1)C(=O)c1ccccc1S2=O` (configuration not stated), the Potency is 14.6 µM (active). For the compound `CC1(C)CC(=O)C=C(c2ccccc2CO)C1=O`, the Potency result is “inactive”. Regarding `C/C=C(\C)C(=O)O[C@H]1CC(C)=C2C(=O)C=C(C)C2[C@@H]2OC(=O)[C@@](C)(OC(=O)C=C(C)C)C21` (some centres not stated), the activity change, negative = growth inhibition is 5.36% [at 9.04 µM]. Regarding `CCN(Cc1ccccc1)C(=O)CCS(=O)(=O)c1ccc2c(c1)oc(=O)n2C`, the Potency entry is “inactive”. For `COc1ccc(S(=O)(=O)NC(C)c2ccccc2)cc1C(=O)N1CCCCC1` (configuration not stated), the Potency entry was “inactive”.

As to `CCCCNC(=O)C(C)N(CCN(C)C)C(=O)CCCN1C(=O)NC(c2ccc(Cl)cc2)C(C(=O)OCc2ccccc2)=C1C` (configuration not stated), the Potency was 18.4 µM (active). Turning to `O=Cc1c(Nc2ccccc2Cl)nc2ccccn2c1=O`, the Potency entry is “inactive”. With `COc1cc(NS(=O)(=O)c2ccc(NC(C)=O)cc2)cc(OC)c1`, the Potency is 8.2 µM (active). On to `Cc1nc(Nc2ccccc2F)c2nnn(Cc3ccccc3Cl)c2n1`, for which the Potency entry is “inactive”.

The record behind these values is PubChem BioAssay AID686978 (National Center for Advancing Translational Sciences (NCATS), 2013).
